# Assays:
# H1975 [1] = assay: area under confluence curve of compound monotherapy; compare to DMSO control AUC of the same experiment (AUC (confluence x time, arbitrary)); conditions: 1000 nM; DMSO control AUC in same experiment: 14522
# Method in brief: (§1)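 Adenocarcinoma lines were grown in RPMI 1640 with 10% FBS at 37 °C and 5% CO2, seeded at 20,000–30,000 cells/well in 48-well plates, and treated the next day with test compound alone at one dose: 1 uM or the highest dose giving <50% parental inhibition. Every 3–4 days the wells were washed with PBS and the drug was refreshed, and medium was drug-free from the DTP stage (10–21 days). IncuCyte tracked confluence until wells given only an EGFR inhibitor regrew. Area under the confluence curve was calculated in Prism, taking the median of triplicates where run, and set beside the vehicle value from the same experiment.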
# HCC2279 [2] = assay: as above; conditions: 1000 nM; DMSO control AUC in same experiment: 29252
# Method in brief: as §1
# HCC2935 [3] = assay: as above; conditions: 1000 nM; DMSO control AUC in same experiment: 11459
# Method in brief: as §1
# HCC4006 [4] = assay: as above; conditions: 1000 nM; DMSO control AUC in same experiment: 16794
# Method in brief: as §1
# HCC827 [5] = assay: as above; conditions: 1000 nM; DMSO control AUC in same experiment: 43928
# Method in brief: as §1
# II-18 [6] = assay: as above; conditions: 1000 nM; DMSO control AUC in same experiment: 23373
# Method in brief: as §1
# H1975 [7] = assay: area under confluence curve of osimertinib + compound combination regimen (DTP regrowth); compare to osimertinib-only DTP control AUC of the same experiment (AUC (confluence x time, arbitrary)); conditions: test compound dose 1000 nM, DMSO control AUC in same experiment: 15857
# Method in brief: (§2)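 EGFR-mutant NSCLC lines went into 48-well plates at 20,000–30,000 cells/well in RPMI 1640 with 10% FBS and were kept at 37 °C, 5% CO2. Cells got either the EGFR inhibitor plus a fixed-dose test compound from the start through the persister stage (10–21 days) and then drug-free medium, or the inhibitor alone followed by the test compound. Medium was changed every 3–4 days until wells given only the inhibitor regrew to confluence. The endpoint was the area under the IncuCyte confluence–time curve, calculated in Prism and reported as the median of triplicates where available.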
# HCC2279 [8] = assay: as above; conditions: test compound dose 1000 nM, DMSO control AUC in same experiment: 14404
# Method in brief: as §2
# HCC2935 [9] = assay: as above; conditions: test compound dose 1000 nM, DMSO control AUC in same experiment: 19215
# Method in brief: as §2
# HCC4006 [10] = assay: as above; conditions: test compound dose 1000 nM, DMSO control AUC in same experiment: 18415
# Method in brief: as §2
# HCC827 [11] = assay: as above; conditions: test compound dose 1000 nM, DMSO control AUC in same experiment: 21320
# Method in brief: as §2
# II-18 [12] = assay: as above; conditions: test compound dose 1000 nM, DMSO control AUC in same experiment: 11834
# Method in brief: as §2
# PC9 = assay: as above
# Method in brief: as §2
# [13] = dosing schedule: sequential, osimertinib-only DTP control AUC in same experiment: 22968
# [14] = dosing schedule: upfront, osimertinib-only DTP control AUC in same experiment: 27164
# [15] = dosing schedule: sequential, osimertinib-only DTP control AUC in same experiment: 26096
# [16] = dosing schedule: upfront, osimertinib-only DTP control AUC in same experiment: 33120
# [17] = dosing schedule: sequential, osimertinib-only DTP control AUC in same experiment: 22314
# [18] = dosing schedule: upfront, osimertinib-only DTP control AUC in same experiment: 29846
# [19] = dosing schedule: sequential, osimertinib-only DTP control AUC in same experiment: 12791
# [20] = dosing schedule: upfront, osimertinib-only DTP control AUC in same experiment: 17269
# [21] = dosing schedule: sequential, osimertinib-only DTP control AUC in same experiment: 15330
# [22] = dosing schedule: upfront, osimertinib-only DTP control AUC in same experiment: 20798
# [23] = dosing schedule: sequential, osimertinib-only DTP control AUC in same experiment: 8624
# [24] = dosing schedule: upfront, osimertinib-only DTP control AUC in same experiment: 10856
structure (smiles),measurement,setting,value
COc1cc(CCc2cc(NC(=O)c3ccc(N4CC(C)NC(C)C4)cc3)n[nH]2)cc(OC)c1 (stereo unspecified),area under confluence curve,H1975 [1],17400
same,area under confluence curve,HCC2279 [2],28700
same,area under confluence curve,HCC2935 [3],11000
same,area under confluence curve,HCC4006 [4],15300
same,area under confluence curve,HCC827 [5],46400
same,area under confluence curve,II-18 [6],19700
C[C@@H](Oc1cc(-c2cnn(C3CCNCC3)c2)cnc1N)c1c(Cl)ccc(F)c1Cl [Crizotinib] + C=CC(=O)Nc1cc(Nc2nccc(-c3cn(C)c4ccccc34)n2)c(OC)cc1N(C)CCN(C)C [osimertinib],area under confluence curve,H1975 [7]; [13],9770
same,area under confluence curve,H1975 [7]; [14],9330
same,area under confluence curve,HCC2279 [8]; [15],23100
same,area under confluence curve,HCC2279 [8]; [16],32900
same,area under confluence curve,HCC2935 [9]; [17],21400
same,area under confluence curve,HCC2935 [9]; [18],33400
same,area under confluence curve,HCC4006 [10]; [19],12500
same,area under confluence curve,HCC4006 [10]; [20],13000
same,area under confluence curve,HCC827 [11]; [21],10400
same,area under confluence curve,HCC827 [11]; [22],15000
same,area under confluence curve,II-18 [12]; [23],1450
same,area under confluence curve,II-18 [12]; [24],10800
same,area under confluence curve,"PC9; test compound dose 1000 nM, dosing schedule: sequential, osimertinib-only DTP control AUC in same experiment: 15001, DMSO control AUC in same experiment: 22064",8360
same,area under confluence curve,"PC9; test compound dose 1000 nM, dosing schedule: upfront, osimertinib-only DTP control AUC in same experiment: 24924, DMSO control AUC in same experiment: 22064",7510
Cc1c[nH]c2nc(Nc3ccc(N4CCN(C)CC4)c(F)c3)nc(-c3cccc(CC#N)c3)c12 + C=CC(=O)Nc1cc(Nc2nccc(-c3cn(C)c4ccccc34)n2)c(OC)cc1N(C)CCN(C)C [osimertinib],area under confluence curve,"PC9; test compound dose 300 nM, dosing schedule: sequential, osimertinib-only DTP control AUC in same experiment: 12535, DMSO control AUC in same experiment: 43316",1010
same,area under confluence curve,"PC9; test compound dose 300 nM, dosing schedule: sequential, osimertinib-only DTP control AUC in same experiment: 15163, DMSO control AUC in same experiment: 28684",4860
same,area under confluence curve,"PC9; test compound dose 300 nM, dosing schedule: sequential, osimertinib-only DTP control AUC in same experiment: 29087, DMSO control AUC in same experiment: 30008",25200
same,area under confluence curve,"PC9; test compound dose 300 nM, dosing schedule: upfront, osimertinib-only DTP control AUC in same experiment: 15354, DMSO control AUC in same experiment: 43316",3200
same,area under confluence curve,"PC9; test compound dose 300 nM, dosing schedule: upfront, osimertinib-only DTP control AUC in same experiment: 21337, DMSO control AUC in same experiment: 28684",6800
same,area under confluence curve,"PC9; test compound dose 300 nM, dosing schedule: upfront, osimertinib-only DTP control AUC in same experiment: 34430, DMSO control AUC in same experiment: 30008",25900
Cc1cc2cc(C(=O)c3cnn(-c4cnc(Oc5c(F)cccc5F)cc4C)c3N)[nH]c2cc1NS(C)(=O)=O + C=CC(=O)Nc1cc(Nc2nccc(-c3cn(C)c4ccccc34)n2)c(OC)cc1N(C)CCN(C)C [osimertinib],area under confluence curve,"PC9; test compound dose 1000 nM, dosing schedule: sequential, osimertinib-only DTP control AUC in same experiment: 10968, DMSO control AUC in same experiment: 21594",7640
same,area under confluence curve,"PC9; test compound dose 1000 nM, dosing schedule: upfront, osimertinib-only DTP control AUC in same experiment: 17834, DMSO control AUC in same experiment: 21594",9050
Cc1[nH]nc(C(F)(F)F)c1Cc1sc2c(c1C(=O)N1C[C@](C)(O)CO1)c(=O)n(C)c(=O)n2C(C)C + C=CC(=O)Nc1cc(Nc2nccc(-c3cn(C)c4ccccc34)n2)c(OC)cc1N(C)CCN(C)C [osimertinib],area under confluence curve,"PC9; test compound dose 1000 nM, dosing schedule: sequential, osimertinib-only DTP control AUC in same experiment: 10725, DMSO control AUC in same experiment: 30578",18600
same,area under confluence curve,"PC9; test compound dose 1000 nM, dosing schedule: upfront, osimertinib-only DTP control AUC in same experiment: 10245, DMSO control AUC in same experiment: 30578",11200
CC(=O)Nc1cccc(-n2c(=O)n(C3CC3)c(=O)c3c(Nc4ccc(I)cc4F)n(C)c(=O)c(C)c32)c1 [Trametinib] + C=CC(=O)Nc1cc(Nc2nccc(-c3cn(C)c4ccccc34)n2)c(OC)cc1N(C)CCN(C)C [osimertinib],area under confluence curve,"PC9; test compound dose 10 nM, dosing schedule: sequential, osimertinib-only DTP control AUC in same experiment: 14554, DMSO control AUC in same experiment: 49189",10400
same,area under confluence curve,"PC9; test compound dose 10 nM, dosing schedule: sequential, osimertinib-only DTP control AUC in same experiment: 14708, DMSO control AUC in same experiment: 21341",3390
same,area under confluence curve,"PC9; test compound dose 10 nM, dosing schedule: upfront, osimertinib-only DTP control AUC in same experiment: 21313, DMSO control AUC in same experiment: 21341",6970
same,area under confluence curve,"PC9; test compound dose 10 nM, dosing schedule: upfront, osimertinib-only DTP control AUC in same experiment: 24473, DMSO control AUC in same experiment: 49189",9410
COc1nn(C)cc1Nc1nccc(-c2c[nH]c3c(NC(=O)[C@@H](C)N4CCN(C)CC4)cccc23)n1 + C=CC(=O)Nc1cc(Nc2nccc(-c3cn(C)c4ccccc34)n2)c(OC)cc1N(C)CCN(C)C [osimertinib],area under confluence curve,H1975 [7]; [13],19800
same,area under confluence curve,H1975 [7]; [14],18200
same,area under confluence curve,HCC2279 [8]; [15],23400
same,area under confluence curve,HCC2279 [8]; [16],31200
same,area under confluence curve,HCC2935 [9]; [17],20700
same,area under confluence curve,HCC2935 [9]; [18],31500
same,area under confluence curve,HCC4006 [10]; [19],12900
same,area under confluence curve,HCC4006 [10]; [20],18700
same,area under confluence curve,HCC827 [11]; [21],10400
same,area under confluence curve,HCC827 [11]; [22],15000
same,area under confluence curve,II-18 [12]; [23],1310
same,area under confluence curve,II-18 [12]; [24],1640
